Test results: PubChem BioAssay AID1159580 (chemical genetic matrix, 2015)
Several values for one entry are separate records, joined by “and”; a condition that tells them apart may be missing. Identical values can stand only once. Hit rate of the full screen: of about 5,500 compounds, about 2,000 (36%) were called active. About 18% were inconclusive and are not listed. Cut-off read from the data, not from the text of the source: active = normalized growth mostly below about 0.91 (no sharp cut-off); inconclusive = no clear call, values can overlap the other calls; inactive = mostly above about 0.92. Some of the results follow.

Test: chemical genetic growth profiling, strain panel (AID 1159580);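 note: tested at 20 µM; growth read once vehicle control cultures reached saturation at 30 °C; 1 = growth at the plate median or of vehicle wells; lower values mean less growth of the strain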
Settings: S. cerevisiae deletion strains, growth OD

Measured: normalized growth

CCC1(CC)C(=O)C=CNC1=O
inactive: locus YAL021C, strain ccr4, stronger effect = lower value 0.998 | locus YAL026C, strain drs2, stronger effect = lower value 0.996 | locus YAL030W, strain snc1, stronger effect = lower value 1 | locus YBL061C, strain skt5, stronger effect = lower value 1.01 | locus YBR009C, strain hhf1, stronger effect = lower value 1.02 | locus YBR021W, strain FUR4, stronger effect = lower value 1.02 | locus YBR023C, strain chs3, stronger effect = lower value 0.994 | locus YBR171W, strain sec66, stronger effect = lower value 0.985 | locus YBR229C, strain ROT2, stronger effect = lower value 1.01 | locus YBR231C, strain swc5, stronger effect = lower value 0.997 | locus YBR279W, strain paf1, stronger effect = lower value 1 | locus YCL011C, strain gbp2, stronger effect = lower value 0.992 | locus YCL016C, strain dcc1, stronger effect = lower value 0.998 | locus YCL029C, strain bik1, stronger effect = lower value 1.01 | locus YCL061C, strain MRC1, stronger effect = lower value 0.999 | locus YCL069W, strain vba3, stronger effect = lower value 0.993 | locus YCR088W, strain abp1, stronger effect = lower value 0.986 | locus YDL005C, strain med2, stronger effect = lower value 0.999 | locus YDL035C, strain GPR1, stronger effect = lower value 1.02 | locus YDL040C, strain nat1, stronger effect = lower value 0.999 | locus YDL074C, strain BRE1, stronger effect = lower value 0.977 | locus YDL101C, strain DUN1, stronger effect = lower value 1 | locus YDL134C, strain PPH21, stronger effect = lower value 1.03 | locus YDL185W, strain tfp1, stronger effect = lower value 1.02 | locus YDL192W, strain arf1, stronger effect = lower value 1.01 | locus YDR001C, strain nth1, stronger effect = lower value 0.997 | locus YDR069C, strain doa4, stronger effect = lower value 1.02 | locus YDR101C, strain arx1, stronger effect = lower value 0.988 | locus YDR137W, strain rgp1, stronger effect = lower value 1.03 | locus YDR159W, strain sac3, stronger effect = lower value 1.02 | locus YDR162C, strain NBP2, stronger effect = lower value 1.02 | locus YDR195W, strain ref2 0.985 | locus YDR297W, strain sur2, stronger effect = lower value 0.995 | locus YDR318W, strain mcm21, stronger effect = lower value 1.01 | locus YDR334W, strain swr1, stronger effect = lower value 0.959 | locus YDR335W, strain msn5, stronger effect = lower value 0.997 | locus YDR388W, stronger effect = lower value 1.01 | locus YDR392W, strain spt3, stronger effect = lower value 0.945 | locus YDR502C, strain sam2, stronger effect = lower value 0.995 | locus YEL003W, strain gim4, stronger effect = lower value 0.994 | locus YEL037C, strain rad23, stronger effect = lower value 0.991 | locus YEL061C, strain CIN8 (second series), stronger effect = lower value 0.992 | locus YEL061C, strain CIN8, stronger effect = lower value 1 | locus YER015W, strain faa2, stronger effect = lower value 1 | locus YER016W, strain bim1, stronger effect = lower value 0.999 | locus YER110C, stronger effect = lower value 1.03 | locus YER111C, strain swi4, stronger effect = lower value 1.01 | locus YER155C, strain BEM2 (second series), stronger effect = lower value 0.992 | locus YER155C, strain BEM2, stronger effect = lower value 1 | locus YER167W, strain BCK2, stronger effect = lower value 1.02 | locus YFR010W, strain ubp6, stronger effect = lower value 0.985 | locus YGL078C, strain dbp3, stronger effect = lower value 1.02 | locus YGL086W, strain mad1, stronger effect = lower value 0.99 | locus YGL167C, strain pmr1, stronger effect = lower value 1 | locus YGL173C, strain kem1, stronger effect = lower value 1.01 | locus YGL227W, strain vid30, stronger effect = lower value 1 | locus YGL240W, strain doc1, stronger effect = lower value 1.02 | locus YGL248W, strain PDE1, stronger effect = lower value 0.987 | locus YGL253W, strain hxk2, stronger effect = lower value 0.985 | locus YGR078C, strain PAC10, stronger effect = lower value 0.97 | locus YGR135W, strain pre9, stronger effect = lower value 1.05 | locus YGR252W, strain gcn5, stronger effect = lower value 0.996 | locus YHR013C, strain ard1, stronger effect = lower value 1.03 | locus YHR027C, strain rpn1, stronger effect = lower value 0.982 | locus YHR030C, strain SLT2, stronger effect = lower value 1.01 and 1 | locus YHR079C, strain IRE1 (second series), stronger effect = lower value 1.01 | locus YHR079C, strain IRE1, stronger effect = lower value 1.01 | locus YHR094C, strain hxt1, stronger effect = lower value 1.02 | locus YHR129C, strain ARP1, stronger effect = lower value 1.01 | locus YHR142W, strain chs7, stronger effect = lower value 0.964 | locus YHR200W, strain rpn10, stronger effect = lower value 1.01 | locus YIL066C, strain RNR3, stronger effect = lower value 0.996 | locus YIL073C, strain SPO22, stronger effect = lower value 1.07 | locus YIL125W, strain kgd1, stronger effect = lower value 0.999 | locus YIR030C, strain dcg1, stronger effect = lower value 1.01 | locus YJL092W, strain hpr5, stronger effect = lower value 0.992 | locus YJL095W, strain BCK1 (second series), stronger effect = lower value 0.996 | locus YJL095W, strain BCK1, stronger effect = lower value 0.976 and 1.01 | locus YJL115W, strain asf1, stronger effect = lower value 0.973 | locus YJL129C, strain trk1, stronger effect = lower value 0.993 | locus YJL134W, strain LCB3, stronger effect = lower value 1 | locus YJL154C, strain vps35, stronger effect = lower value 0.983 | locus YJL164C, strain tpk1, stronger effect = lower value 1.01 | locus YJL166W, strain qcr8, stronger effect = lower value 1 | locus YJL168C, strain set2, stronger effect = lower value 1 | locus YJL187C, strain SWE1 (second series), stronger effect = lower value 0.982 | locus YJL187C, strain SWE1, stronger effect = lower value 1.01 | locus YJR043C, strain POL32, stronger effect = lower value 0.994
